# How the values were obtained:
# Assay in all cases: DAPPL (digital affinity profiling via proximity ligation, sequencing); 10 mM Tris-HCl pH 7.5, 50 mM NaCl, 1 mM DTT, 4% glycerol, room temperature, 30 min; GST-TFs on glutathione beads, 16-mer random dsDNA library, 0.1% formaldehyde crosslink after washing; high values mean tight binding
# FEV = target: T1, FEV (Homo sapiens, UniProt Q99581 1-238); details: protein: recombinant; tags: N-terminal GST; dsDNA, one strand shown
# T1 sequence: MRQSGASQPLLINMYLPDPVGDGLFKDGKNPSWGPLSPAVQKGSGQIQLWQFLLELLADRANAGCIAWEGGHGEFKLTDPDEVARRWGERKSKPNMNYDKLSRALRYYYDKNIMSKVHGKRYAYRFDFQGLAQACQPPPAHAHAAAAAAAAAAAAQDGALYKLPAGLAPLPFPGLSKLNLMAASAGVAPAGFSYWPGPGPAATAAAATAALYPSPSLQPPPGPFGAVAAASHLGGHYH
# Summary of the method: (§1)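 Sequencing on an Illumina NextSeq500 followed washing, crosslinking with 0.1% formaldehyde, proximity ligation (BsaI/T4 ligase, 1 h, 37 °C) and PCR amplification of pools that had been incubated for 30 min at room temperature with 200 nmole of a random double-stranded 16-mer DNA library in Tris/NaCl/DTT/glycerol buffer. Each pool held DNA-barcoded human transcription factors, expressed in yeast as GST fusions and captured on glutathione beads, plus a tag-only sample. Binding signal is a hexamer's read frequency for a factor divided by its frequency in the tag-only sample.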
# ETV5 = ETV5 (Homo sapiens, UniProt P41161 1-510); details: protein: recombinant; tags: N-terminal GST; dsDNA, one strand shown
# Sequence of ETV5 (P41161 whole entry): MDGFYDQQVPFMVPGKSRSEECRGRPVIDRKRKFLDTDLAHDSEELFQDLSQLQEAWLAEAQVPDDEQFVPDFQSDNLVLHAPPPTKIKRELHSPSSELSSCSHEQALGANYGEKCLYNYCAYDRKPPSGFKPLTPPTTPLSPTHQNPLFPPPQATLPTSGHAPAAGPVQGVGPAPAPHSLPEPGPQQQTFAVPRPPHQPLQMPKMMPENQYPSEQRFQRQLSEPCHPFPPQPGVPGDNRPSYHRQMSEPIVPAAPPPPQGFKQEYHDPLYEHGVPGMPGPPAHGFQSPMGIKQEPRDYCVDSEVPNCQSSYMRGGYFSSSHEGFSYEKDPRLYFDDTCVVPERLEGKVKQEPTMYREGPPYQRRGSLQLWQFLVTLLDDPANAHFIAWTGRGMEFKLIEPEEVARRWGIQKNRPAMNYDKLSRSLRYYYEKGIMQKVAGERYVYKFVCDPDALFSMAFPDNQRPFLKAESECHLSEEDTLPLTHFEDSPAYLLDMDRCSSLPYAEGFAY
# Summary of the method: as §1
# HSF1 = HSF1 (Homo sapiens, UniProt Q00613 1-529); details: protein: recombinant; tags: N-terminal GST; chain copies: 3; dsDNA, one strand shown
# Sequence of HSF1 (Q00613 whole entry): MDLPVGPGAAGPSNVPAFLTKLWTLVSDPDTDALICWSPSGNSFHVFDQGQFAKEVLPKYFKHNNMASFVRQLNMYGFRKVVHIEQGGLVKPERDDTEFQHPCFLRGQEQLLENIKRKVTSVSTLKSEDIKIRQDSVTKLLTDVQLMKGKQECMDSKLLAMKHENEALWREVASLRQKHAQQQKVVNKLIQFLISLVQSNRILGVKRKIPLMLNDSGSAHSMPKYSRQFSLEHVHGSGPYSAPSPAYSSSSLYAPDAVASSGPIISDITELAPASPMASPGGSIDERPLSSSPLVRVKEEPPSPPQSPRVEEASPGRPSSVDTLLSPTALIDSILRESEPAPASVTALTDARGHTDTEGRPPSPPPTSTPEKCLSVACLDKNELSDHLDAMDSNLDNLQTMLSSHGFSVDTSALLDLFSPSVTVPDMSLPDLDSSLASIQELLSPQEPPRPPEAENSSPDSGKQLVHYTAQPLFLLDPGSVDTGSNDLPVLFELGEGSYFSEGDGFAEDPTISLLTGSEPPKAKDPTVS
# Summary of the method: as §1
# SPIC = target: T2, SPIC (Homo sapiens, UniProt Q8N5J4 1-248); details: protein: recombinant; tags: N-terminal GST; dsDNA, one strand shown
# T2 sequence: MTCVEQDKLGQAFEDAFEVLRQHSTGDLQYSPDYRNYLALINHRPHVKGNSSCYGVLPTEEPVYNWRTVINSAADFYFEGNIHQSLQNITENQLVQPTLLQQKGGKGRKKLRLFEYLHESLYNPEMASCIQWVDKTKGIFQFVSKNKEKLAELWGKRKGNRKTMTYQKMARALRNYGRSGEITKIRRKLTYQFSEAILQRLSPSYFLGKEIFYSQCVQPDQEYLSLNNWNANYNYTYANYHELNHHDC
# Summary of the method: as §1
# ELF4 = ELF4 (Homo sapiens, UniProt Q99607 1-663); details: protein: recombinant; tags: N-terminal GST; dsDNA, one strand shown
# Sequence of ELF4 (Q99607 whole entry): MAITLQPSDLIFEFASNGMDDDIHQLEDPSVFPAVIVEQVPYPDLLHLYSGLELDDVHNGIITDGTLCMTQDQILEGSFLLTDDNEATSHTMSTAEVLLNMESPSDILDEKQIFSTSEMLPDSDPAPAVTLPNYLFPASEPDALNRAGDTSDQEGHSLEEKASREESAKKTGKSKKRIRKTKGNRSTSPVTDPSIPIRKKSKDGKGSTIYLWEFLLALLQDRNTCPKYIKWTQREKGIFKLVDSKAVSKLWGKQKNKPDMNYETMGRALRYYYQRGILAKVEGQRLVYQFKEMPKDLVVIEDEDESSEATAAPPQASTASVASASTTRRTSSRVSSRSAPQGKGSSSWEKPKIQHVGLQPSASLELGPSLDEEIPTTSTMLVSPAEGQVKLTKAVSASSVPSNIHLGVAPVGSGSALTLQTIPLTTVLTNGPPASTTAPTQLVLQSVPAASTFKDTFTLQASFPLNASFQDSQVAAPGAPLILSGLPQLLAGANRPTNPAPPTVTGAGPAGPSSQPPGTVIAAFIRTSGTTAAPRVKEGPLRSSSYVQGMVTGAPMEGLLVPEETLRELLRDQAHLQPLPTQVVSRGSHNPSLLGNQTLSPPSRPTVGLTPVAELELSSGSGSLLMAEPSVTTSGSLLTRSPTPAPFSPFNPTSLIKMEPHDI
# Summary of the method: as §1
# ELK4 = target: T3, ELK4 (Homo sapiens, UniProt P28324-2 1-405); details: protein: recombinant; tags: N-terminal GST; dsDNA, one strand shown
# T3 sequence: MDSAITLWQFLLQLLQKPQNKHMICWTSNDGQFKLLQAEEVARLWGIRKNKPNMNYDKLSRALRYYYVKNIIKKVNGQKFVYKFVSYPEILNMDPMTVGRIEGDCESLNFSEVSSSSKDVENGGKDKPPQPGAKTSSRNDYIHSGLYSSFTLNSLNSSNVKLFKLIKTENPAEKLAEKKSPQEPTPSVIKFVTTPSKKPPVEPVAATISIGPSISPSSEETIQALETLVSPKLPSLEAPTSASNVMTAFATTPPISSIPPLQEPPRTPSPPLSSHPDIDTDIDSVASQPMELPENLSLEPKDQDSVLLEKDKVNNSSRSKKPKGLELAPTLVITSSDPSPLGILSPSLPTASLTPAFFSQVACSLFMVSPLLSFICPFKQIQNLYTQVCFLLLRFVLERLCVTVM
# Summary of the method: as §1
# ETV2 = target: T4, ETV2 (Homo sapiens, UniProt O00321 1-342); details: protein: recombinant; tags: N-terminal GST; dsDNA, one strand shown
# T4 sequence: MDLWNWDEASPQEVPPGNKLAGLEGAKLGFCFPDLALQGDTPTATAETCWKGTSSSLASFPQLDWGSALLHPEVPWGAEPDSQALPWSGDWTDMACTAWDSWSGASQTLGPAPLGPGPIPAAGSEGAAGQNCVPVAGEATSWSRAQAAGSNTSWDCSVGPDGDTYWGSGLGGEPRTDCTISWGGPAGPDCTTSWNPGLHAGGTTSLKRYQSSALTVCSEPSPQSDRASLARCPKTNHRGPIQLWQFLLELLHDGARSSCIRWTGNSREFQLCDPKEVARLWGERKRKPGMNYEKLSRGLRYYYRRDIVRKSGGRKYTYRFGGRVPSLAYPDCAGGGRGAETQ
# Summary of the method: as §1
# ELF3 = target: T5, ELF3 (Homo sapiens, UniProt P78545 1-371); details: protein: recombinant; tags: N-terminal GST; dsDNA, one strand shown
# T5 sequence: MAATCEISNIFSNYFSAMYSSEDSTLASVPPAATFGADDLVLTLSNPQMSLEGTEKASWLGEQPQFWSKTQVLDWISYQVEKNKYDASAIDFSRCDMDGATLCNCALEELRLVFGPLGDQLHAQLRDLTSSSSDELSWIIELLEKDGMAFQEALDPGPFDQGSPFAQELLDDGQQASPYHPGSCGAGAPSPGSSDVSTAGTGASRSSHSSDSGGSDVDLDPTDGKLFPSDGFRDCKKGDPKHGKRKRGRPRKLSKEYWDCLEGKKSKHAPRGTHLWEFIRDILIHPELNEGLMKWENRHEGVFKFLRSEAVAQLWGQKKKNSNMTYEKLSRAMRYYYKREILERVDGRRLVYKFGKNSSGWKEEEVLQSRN
# Summary of the method: as §1
# CRX = CRX (Homo sapiens, UniProt O43186 1-299); details: protein: recombinant; tags: N-terminal GST; dsDNA, one strand shown
# Sequence of CRX (O43186 whole entry): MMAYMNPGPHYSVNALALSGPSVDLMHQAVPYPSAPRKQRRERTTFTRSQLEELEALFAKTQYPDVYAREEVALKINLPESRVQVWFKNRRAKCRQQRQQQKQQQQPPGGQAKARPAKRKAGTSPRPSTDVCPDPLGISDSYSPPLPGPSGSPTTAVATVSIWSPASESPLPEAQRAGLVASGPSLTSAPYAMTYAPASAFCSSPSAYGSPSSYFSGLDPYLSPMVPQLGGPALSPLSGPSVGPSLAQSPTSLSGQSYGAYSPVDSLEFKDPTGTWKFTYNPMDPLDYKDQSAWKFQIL
# Summary of the method: as §1
# ETV1 = ETV1 (Homo sapiens, UniProt P50549 1-477); details: protein: recombinant; tags: N-terminal GST; dsDNA, one strand shown
# Sequence of ETV1 (P50549 whole entry): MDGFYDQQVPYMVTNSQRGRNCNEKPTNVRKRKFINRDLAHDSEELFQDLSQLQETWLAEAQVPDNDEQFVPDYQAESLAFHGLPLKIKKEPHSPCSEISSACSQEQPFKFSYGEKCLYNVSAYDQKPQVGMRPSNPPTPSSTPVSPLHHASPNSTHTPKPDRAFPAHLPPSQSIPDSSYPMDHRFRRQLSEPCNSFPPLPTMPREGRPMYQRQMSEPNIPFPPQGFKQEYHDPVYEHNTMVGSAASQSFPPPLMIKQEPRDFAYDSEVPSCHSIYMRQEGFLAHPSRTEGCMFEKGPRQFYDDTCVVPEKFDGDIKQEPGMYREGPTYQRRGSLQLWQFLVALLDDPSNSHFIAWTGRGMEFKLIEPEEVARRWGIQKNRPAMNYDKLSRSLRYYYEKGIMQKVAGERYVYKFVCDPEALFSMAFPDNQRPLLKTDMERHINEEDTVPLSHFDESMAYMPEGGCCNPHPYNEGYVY
# Summary of the method: as §1
# ERF = target: T6, ERF (Homo sapiens, UniProt P50548 1-548); details: protein: recombinant; tags: N-terminal GST; dsDNA, one strand shown
# T6 sequence: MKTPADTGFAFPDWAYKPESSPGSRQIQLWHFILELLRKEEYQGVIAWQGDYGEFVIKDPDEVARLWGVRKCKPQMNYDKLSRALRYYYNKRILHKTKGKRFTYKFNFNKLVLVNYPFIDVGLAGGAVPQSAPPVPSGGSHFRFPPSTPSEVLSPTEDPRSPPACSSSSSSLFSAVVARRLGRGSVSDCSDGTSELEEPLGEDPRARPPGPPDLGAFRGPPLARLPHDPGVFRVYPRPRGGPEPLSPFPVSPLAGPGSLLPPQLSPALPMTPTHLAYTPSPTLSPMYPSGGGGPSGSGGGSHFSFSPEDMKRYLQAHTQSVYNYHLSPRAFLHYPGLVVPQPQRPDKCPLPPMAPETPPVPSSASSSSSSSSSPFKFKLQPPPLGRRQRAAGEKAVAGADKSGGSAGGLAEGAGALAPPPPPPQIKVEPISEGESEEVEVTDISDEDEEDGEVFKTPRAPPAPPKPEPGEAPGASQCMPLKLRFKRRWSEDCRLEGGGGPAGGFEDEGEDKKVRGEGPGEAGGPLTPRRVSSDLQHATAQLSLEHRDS
# Summary of the method: as §1
# ETV3L = target: T7, ETV3L (Homo sapiens, UniProt Q6ZN32 1-361); details: protein: recombinant; tags: N-terminal GST; dsDNA, one strand shown
# T7 sequence: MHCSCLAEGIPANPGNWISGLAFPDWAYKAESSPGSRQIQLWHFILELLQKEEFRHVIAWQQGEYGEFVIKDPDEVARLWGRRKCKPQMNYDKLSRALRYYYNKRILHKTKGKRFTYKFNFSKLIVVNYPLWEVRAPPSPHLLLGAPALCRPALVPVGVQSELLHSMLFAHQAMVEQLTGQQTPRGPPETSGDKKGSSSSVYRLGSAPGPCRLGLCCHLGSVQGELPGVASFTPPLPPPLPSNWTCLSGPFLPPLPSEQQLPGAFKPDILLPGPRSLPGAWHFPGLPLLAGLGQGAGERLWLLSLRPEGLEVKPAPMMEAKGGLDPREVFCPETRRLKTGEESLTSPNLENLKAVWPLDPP
# Summary of the method: as §1
# ETS2 = target: T8, ETS2 (Homo sapiens, UniProt P15036 1-469); details: protein: recombinant; tags: N-terminal GST; dsDNA, one strand shown
# T8 sequence: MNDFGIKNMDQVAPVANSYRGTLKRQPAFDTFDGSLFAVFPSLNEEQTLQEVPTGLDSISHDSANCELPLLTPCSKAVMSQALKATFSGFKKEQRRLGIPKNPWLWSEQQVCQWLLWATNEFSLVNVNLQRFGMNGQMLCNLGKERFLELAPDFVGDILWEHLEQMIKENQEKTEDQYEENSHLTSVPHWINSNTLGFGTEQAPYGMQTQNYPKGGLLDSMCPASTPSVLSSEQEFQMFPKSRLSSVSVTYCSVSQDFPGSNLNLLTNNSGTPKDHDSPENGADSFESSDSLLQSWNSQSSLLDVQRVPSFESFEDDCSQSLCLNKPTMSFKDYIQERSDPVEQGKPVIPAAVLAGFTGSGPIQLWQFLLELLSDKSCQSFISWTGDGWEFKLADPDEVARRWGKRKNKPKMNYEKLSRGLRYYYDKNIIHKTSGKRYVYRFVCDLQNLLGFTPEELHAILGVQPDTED
# Summary of the method: as §1
# SPDEF = target: T9, SPDEF (Homo sapiens, UniProt O95238 1-335); details: protein: recombinant; tags: N-terminal GST; dsDNA, one strand shown
# T9 sequence: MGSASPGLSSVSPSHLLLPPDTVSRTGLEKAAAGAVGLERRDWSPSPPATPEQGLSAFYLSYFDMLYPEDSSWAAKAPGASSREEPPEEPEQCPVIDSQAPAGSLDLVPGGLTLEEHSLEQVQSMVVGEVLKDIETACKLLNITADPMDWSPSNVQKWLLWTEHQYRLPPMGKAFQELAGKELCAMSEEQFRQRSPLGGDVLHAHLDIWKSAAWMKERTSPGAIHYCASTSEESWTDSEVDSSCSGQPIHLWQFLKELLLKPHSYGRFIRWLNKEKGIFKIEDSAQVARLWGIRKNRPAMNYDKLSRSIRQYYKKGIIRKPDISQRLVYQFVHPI
# Summary of the method: as §1
# ETV7 = target: T10, ETV7 (Homo sapiens, UniProt Q9Y603 1-341); details: protein: recombinant; tags: N-terminal GST; dsDNA, one strand shown
# T10 sequence: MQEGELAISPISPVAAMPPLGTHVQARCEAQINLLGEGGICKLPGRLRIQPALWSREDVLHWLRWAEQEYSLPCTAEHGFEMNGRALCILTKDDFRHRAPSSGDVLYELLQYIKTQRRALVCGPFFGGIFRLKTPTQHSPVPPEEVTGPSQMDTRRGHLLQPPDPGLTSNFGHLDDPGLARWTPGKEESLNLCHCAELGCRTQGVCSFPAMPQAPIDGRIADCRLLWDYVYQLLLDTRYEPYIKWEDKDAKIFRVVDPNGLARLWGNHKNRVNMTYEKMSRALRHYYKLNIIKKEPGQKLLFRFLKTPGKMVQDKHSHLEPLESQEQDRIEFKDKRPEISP
# Summary of the method: as §1
# ELF5 = target: T11, ELF5 (Homo sapiens, UniProt Q9UKW6-2 1-255); details: protein: recombinant; tags: N-terminal GST; dsDNA, one strand shown
# T11 sequence: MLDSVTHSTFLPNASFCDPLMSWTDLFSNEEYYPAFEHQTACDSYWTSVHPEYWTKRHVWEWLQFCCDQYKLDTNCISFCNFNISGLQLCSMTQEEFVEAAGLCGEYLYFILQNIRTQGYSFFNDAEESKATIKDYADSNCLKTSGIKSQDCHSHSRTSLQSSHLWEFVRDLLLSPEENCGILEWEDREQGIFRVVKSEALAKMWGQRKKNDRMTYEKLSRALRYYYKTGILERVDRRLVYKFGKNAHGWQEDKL
# Summary of the method: as §1
# ETV3 = target: T12, ETV3 (Homo sapiens, UniProt P41162-2 1-143); details: protein: recombinant; tags: N-terminal GST; dsDNA, one strand shown
# T12 sequence: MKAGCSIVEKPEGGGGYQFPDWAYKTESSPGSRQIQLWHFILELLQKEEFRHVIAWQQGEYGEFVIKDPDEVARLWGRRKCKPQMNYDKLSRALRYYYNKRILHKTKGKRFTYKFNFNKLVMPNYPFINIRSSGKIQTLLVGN
# Summary of the method: as §1
# ETV6 = ETV6 (Homo sapiens, UniProt P41212 1-452); details: protein: recombinant; tags: N-terminal GST; dsDNA, one strand shown
# Sequence of ETV6 (P41212 whole entry): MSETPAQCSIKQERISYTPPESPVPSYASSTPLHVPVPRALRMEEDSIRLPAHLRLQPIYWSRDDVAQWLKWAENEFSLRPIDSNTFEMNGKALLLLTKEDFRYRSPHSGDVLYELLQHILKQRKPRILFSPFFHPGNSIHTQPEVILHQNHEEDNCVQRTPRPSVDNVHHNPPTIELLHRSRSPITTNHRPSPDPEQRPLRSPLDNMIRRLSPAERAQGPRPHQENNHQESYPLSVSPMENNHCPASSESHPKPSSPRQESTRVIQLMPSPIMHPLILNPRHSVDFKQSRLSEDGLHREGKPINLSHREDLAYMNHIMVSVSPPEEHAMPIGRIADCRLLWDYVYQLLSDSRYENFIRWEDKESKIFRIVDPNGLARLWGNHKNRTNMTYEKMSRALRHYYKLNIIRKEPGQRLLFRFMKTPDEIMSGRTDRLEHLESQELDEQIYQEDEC
# Summary of the method: as §1
sequence,measurement,setting,value
ACCCGA,binding signal,FEV,"1.1 fold enrichment (6-mer frequency, TF over GST control)"
same,binding signal,ETV5,"1.08 fold enrichment (6-mer frequency, TF over GST control)"
same,binding signal,HSF1,"1.21 fold enrichment (6-mer frequency, TF over GST control)"
same,binding signal,SPIC,"1.08 fold enrichment (6-mer frequency, TF over GST control)"
same,binding signal,ELF4,"1.03 fold enrichment (6-mer frequency, TF over GST control)"
same,binding signal,ELK4,"1.04 fold enrichment (6-mer frequency, TF over GST control)"
same,binding signal,ETV2,"1.17 fold enrichment (6-mer frequency, TF over GST control)"
same,binding signal,ELF3,"1.11 fold enrichment (6-mer frequency, TF over GST control)"
same,binding signal,CRX,"1.1 fold enrichment (6-mer frequency, TF over GST control)"
same,binding signal,ETV1,"1.1 fold enrichment (6-mer frequency, TF over GST control)"
same,binding signal,ERF,"1.22 fold enrichment (6-mer frequency, TF over GST control)"
same,binding signal,ETV3L,"1.05 fold enrichment (6-mer frequency, TF over GST control)"
same,binding signal,ETS2,"1.07 fold enrichment (6-mer frequency, TF over GST control)"
same,binding signal,SPDEF,"1.03 fold enrichment (6-mer frequency, TF over GST control)"
same,binding signal,ETV7,"1.11 fold enrichment (6-mer frequency, TF over GST control)"
same,binding signal,ELF5,"1.01 fold enrichment (6-mer frequency, TF over GST control)"
same,binding signal,ETV3,"1.05 fold enrichment (6-mer frequency, TF over GST control)"
same,binding signal,ETV6,"1.04 fold enrichment (6-mer frequency, TF over GST control)"

# From paper PMC7862700, “An all-to-all approach to the identification of sequence-specific readers for epigenetic DNA modifications on cytosine”
